Laboratory results as given in PubChem BioAssay (NCATS).
Records with an inconclusive call do not appear. The source made the active and inactive calls. Calls follow the shape of the dose curve; as a rule, active = well fitted curve in the direction sought with a large enough effect; inconclusive = small, poorly fitted or top-dose-only effect, or another doubt; inactive = no such curve, though single readings can be large; an effect the other way counts as inactive or inconclusive.

Key:
[1] = qHTS of pediatric cancer cell lines to identify multiple opportunities for drug repurposing: Primary screen for NB-EBc1 cells (AID 1347095); also: potency is read from the fitted curve at half-maximal effect
Summary of the method: (§1)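 CRCs from 8- or 11-point titrations (lowest final 0.59 nM NPC, 0.78 nM MIPE). Cell viability: CellTiter-Glo after 48 h incubation, 15 min room-temperature development, luminescence imaging.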

[2] = qHTS of pediatric cancer cell lines to identify multiple opportunities for drug repurposing: Primary screen for U-2 OS cells (AID 1347096); also: nearly all actives have a fitted effect of over 50% in size
Summary of the method: (§2)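 Cells (500-1,000/well) rested 5 h, then received compounds for 48 h; metabolically active cells were measured by CellTiter-Glo luminescence. Final concentrations spanned up to 46 µM (MIPE, 11-point) or 0.59 nM-46 µM (NPC, 8-point) in primary screens, 11-point in follow-ups.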

[3] = qHTS of pediatric cancer cell lines to identify multiple opportunities for drug repurposing: Primary screen for LAN-5 cells (AID 1347100); also: potency is read from the fitted curve at half-maximal effect
Summary of the method: as §2

[4] = qHTS of pediatric cancer cell lines to identify multiple opportunities for drug repurposing: Primary screen for Rh18 cells (AID 1347102); also: nearly all actives have a fitted effect of over 65% in size; also: potency is read from the fitted curve at half-maximal effect
Summary of the method: as §2

[5] = qHTS of pediatric cancer cell lines to identify multiple opportunities for drug repurposing: Primary screen for OHS-50 cells (AID 1347103); also: nearly all actives have a fitted effect of over 40% in size; also: potency is read from the fitted curve at half-maximal effect
Summary of the method: as §2

[6] = qHTS of pediatric cancer cell lines to identify multiple opportunities for drug repurposing: Primary screen for RD cells (AID 1347104); also: nearly all actives have a fitted effect of over 55% in size; also: potency is read from the fitted curve at half-maximal effect
Summary of the method: as §1

[7] = qHTS of pediatric cancer cell lines to identify multiple opportunities for drug repurposing: Primary screen for SK-N-SH cells (AID 1347098); also: nearly all actives have a fitted effect of over 65% in size; also: potency is read from the fitted curve at half-maximal effect
Summary of the method: as §2

[8] = qHTS of pediatric cancer cell lines to identify multiple opportunities for drug repurposing: Primary screen for NB1643 cells (AID 1347099); also: nearly all actives have a fitted effect of over 50% in size; also: potency is read from the fitted curve at half-maximal effect
Summary of the method: as §1

[9] = qHTS of pediatric cancer cell lines to identify multiple opportunities for drug repurposing: Primary screen for Saos-2 cells (AID 1347097); also: nearly all actives have a fitted effect of over 40% in size; also: potency is read from the fitted curve at half-maximal effect
Summary of the method: as §1

[10] = qHTS of pediatric cancer cell lines to identify multiple opportunities for drug repurposing: Primary screen for BT-12 cells (AID 1347101); also: nearly all actives have a fitted effect of over 25% in size; also: potency is read from the fitted curve at half-maximal effect
Summary of the method: as §2

Measured: Potency

O=C(Oc1ccc([N+](=O)[O-])cc1)N1CCN(Cc2cccc(Oc3ccccc3)c2)CC1
active: [6] 18.7 µM
inactive: [1] | [2] | [3] | [4] | [5]

CCNC(=O)CC1N=C(c2ccc(Cl)cc2)c2cc(OC)ccc2-n2c(C)nnc21 (centres undefined)
active: [1] 20.9 µM | [7] 15.2 µM | [8] 14.8 µM | [3] 10.5 µM | [5] 21.7 µM | [6] 5.9 µM
inactive: [2]

COc1ccc(C(=O)c2c(C)n(CCN3CCOCC3)c3cc(I)ccc23)cc1
active: [1] 20.9 µM | [9] 18.7 µM | [8] 14.8 µM | [6] 18.7 µM

COc1ccc(N(C(=O)Oc2c(C)cccc2C)c2ccnc(Nc3ccc(N4CCN(C)CC4)cc3)n2)c(OC)c1
active: [1] 8.33 µM | [7] 0.242 µM | [3] 1.48 µM | [5] 9.68 µM
inactive: [2] | [4]

CC(C)(C)c1cc(C=C(C#N)C#N)cc(Br)c1O
active: [1] 4.69 µM | [8] 4.69 µM | [5] 30.6 µM
inactive: [2] | [4]

COC(=O)c1cncn1C(C)c1ccccc1 (centres undefined)
not listed: [9]
inactive: all other assays above

O=[N+]([O-])/N=C1\NCCN1Cc1ccc(Cl)nc1
not listed: [9]
inactive: all other assays above

CC(C)(C)C(O)C(Oc1ccc(Cl)cc1)n1cncn1 (centres undefined)
not listed: [5] | [7] | [9]
inactive: all other assays above

C[C@]12CC[C@H]3[C@@H](CCC4=CC(=O)CC[C@@]43C)[C@H]1CC[C@H]2OC(=O)CCC1CCCC1
not listed: [6] | [7] | [9]
inactive: all other assays above

CN(C)NC(=O)CCC(=O)O
not listed: [5] | [8] | [9]
inactive: all other assays above

C[C@]12CCC(=O)C(O)=C1CC[C@@H]1[C@H]3CCC(=O)[C@@]3(C)CC[C@@H]12
not listed: [5] | [8] | [9]
inactive: all other assays above

Cc1c(C(=O)c2cccc3ccccc23)c2cccc3c2n1[C@H](CN1CCOCC1)CO3
active: [1] 20.9 µM | [8] 11.8 µM | [10] 27.3 µM | [4] 20.9 µM | [5] 13.7 µM | [6] 29.6 µM
inactive: [2]

CC1=C(O)C(=O)C=C2C1=CC=C1[C@@]2(C)CC[C@@]2(C)[C@@H]3C[C@](C)(C(=O)O)CC[C@]3(C)CC[C@]12C
active: [1] 0.743 µM | [9] 2.35 µM | [7] 3.04 µM | [8] 1.66 µM | [3] 1.87 µM | [10] 2.73 µM | [4] 1.87 µM | [5] 2.43 µM | [6] 1.32 µM

CCCN(CCC)c1c([N+](=O)[O-])cc(S(N)(=O)=O)cc1[N+](=O)[O-]
active: [1] 30.6 µM | [9] 30.6 µM | [7] 49.8 µM | [8] 48.6 µM | [10] 28.2 µM | [5] 28.2 µM | [6] 38.6 µM

CC(C)[C@H]1C(=O)N[C@H](CO)Cc2c[nH]c3cccc(c23)N1C
not listed: [3] | [5] | [9]
inactive: all other assays above

CO/C=C(/C(=O)OC)c1ccccc1Oc1cc(Oc2ccccc2C#N)ncn1
active: [1] 27.3 µM | [3] 21.7 µM | [10] 8.93 µM | [5] 14.2 µM

N=c1c2c(-c3ccccc3)c(-c3ccccc3)n(Cc3ccccc3)c2ncn1C1CCC(O)CC1 (centres undefined)
active: [1] 0.59 µM | [9] 23.5 µM | [8] 4.69 µM | [3] 1.05 µM | [10] 6.85 µM

O=C(Nc1ccncc1)C(=O)c1cn(Cc2ccc(Cl)cc2)c2ccccc12
active: [1] 0.0264 µM | [9] 0.0372 µM | [10] 0.137 µM | [6] 0.0469 µM
inactive: [4]

CC[C@H]1C=CC=CC[C@@H](C)[C@H](O)[C@@](C)(O)C(=O)[C@@H](C)[C@H](O)[C@@H](C)C(=O)[C@@H](C)[C@H](O)[C@@H](C)C=CC(=O)O[C@@H]2[C@@H](C)[C@H](CC1)O[C@]1(CC[C@H](C)[C@H](C[C@@H](C)O)O1)[C@H]2C
active: [1] 0.0132 µM | [3] 18.7 µM | [10] 0.0061 µM | [4] 26.4 µM | [6] 23.5 µM
inactive: [7]

CCNC(=O)C[C@@H]1N=C(c2ccc(Cl)cc2)c2cc(OC)ccc2-n2c(C)nnc21
active: [1] 10.5 µM | [9] 4.69 µM | [8] 1.05 µM | [3] 2.35 µM | [5] 1.53 µM | [6] 1.18 µM

CCOC(=O)c1c(C(C#N)=CN)c2ccc(Cl)c(Cl)c2n1C
inactive: [2] | [3] | [10] | [4] | [5] | [6]

CCCCCCCCCC(CC)c1ccc(S(=O)(=O)O)cc1 (centres undefined)
active: [9] 30.6 µM
not listed: [1] | [5]
inactive: all other assays above

Nc1ccc(N=Nc2ccccc2)cc1
inactive: [9]
active: [3] 38.6 µM

CN1[C@H]2CC(O)C[C@H]1[C@H]1O[C@H]12 (some centres undefined)
inactive: [2]
active: [9] 13.2 µM | [8] 20.9 µM | [10] 19.3 µM | [5] 9.68 µM | [6] 33.2 µM

O=C(N[C@@H](COc1ccc2[nH]c(=O)[nH]c2c1)c1ccccc1)c1cccn(Cc2ccc(F)c(F)c2)c1=O
active: [9] 18.7 µM | [5] 30.6 µM
inactive: [2] | [3]

CC(=O)OCC1=C(C(=O)O)N2C(=O)[C@@H](N)[C@@H]2SC1
inactive: [2] | [4]
active: [9] 0.935 µM | [10] 1.37 µM | [5] 1.37 µM

Clc1ccccc1C(c1ccccc1)(c1ccccc1)n1cccn1
not listed: [1] | [5] | [8]
inactive: all other assays above

C#C[C@]1(O)C=C[C@@H]2[C@@H]3CCC4=CC(=O)CC[C@@H]4[C@H]3CC[C@@]21CC
active: [8] 8.33 µM
not listed: [1] | [5] | [10]
inactive: all other assays above

O=C1C=CC[C@@H]2[C@H]3CCCN4CCC[C@@H](CN12)[C@@H]34
inactive: [2] | [9]

CC=C(C)C(=O)N[C@@H](c1ccccc1)[C@@H](O)C(=O)O[C@H]1C[C@@]2(O)[C@@H](OC(=O)c3ccccc3)[C@@H]3[C@]4(OC(C)=O)CO[C@@H]4C[C@H](O)[C@@]3(C)C(=O)[C@H](OC(C)=O)C(=C1C)C2(C)C
active: [9] 0.0132 µM | [3] 0.001 µM | [5] 0.001 µM
inactive: [2] | [4]

S=C(SSC(=S)N1CCCCC1)N1CCCCC1
active: [9] 0.0376 µM | [8] 0.0944 µM | [3] 0.168 µM | [10] 0.0389 µM | [4] 0.0299 µM | [6] 0.0299 µM

CCCCCCCCCCCCCCCC[N+](C)(C)C
active: [7] 17.2 µM | [3] 23.7 µM | [10] 7.77 µM | [4] 5.31 µM | [5] 3.89 µM | [6] 13.3 µM

ClC1=C(Cl)[C@]2(Cl)[C@@H]3[C@@H]4C[C@@H]([C@H]5O[C@@H]45)[C@@H]3[C@@]1(Cl)C2(Cl)Cl
inactive: [2]
active: [9] 38.6 µM | [5] 28.2 µM

C[C@@H]1CC[C@H]2[C@@H](C)C(=O)O[C@@H]3O[C@@]4(C)CC[C@H]1[C@]32OO4
inactive: [2] | [9] | [7] | [8] | [3] | [4]

O=C(Nc1ccccc1-c1ccc(Cl)cc1)c1cccnc1Cl
not listed: [1] | [5]
inactive: all other assays above

CC(O)=C(C#N)C(=O)Nc1cc(Br)ccc1Br
inactive: [2] | [10] | [4] | [5] | [6]
active: [8] 1.32 µM

O=[N+]([O-])c1cc([N+](=O)[O-])c2ccccc2c1
not listed: [1]
inactive: all other assays above

O=c1cccc2n1CC1CNC[C@H]2C1
active: [7] 24.1 µM | [8] 5.9 µM | [3] 2.96 µM | [4] 3.32 µM | [6] 18.7 µM

C[C@]12Cc3cn[nH]c3C[C@@H]1CC[C@@H]1[C@H]2CC[C@@]2(C)[C@H]1CC[C@]2(C)O
not listed: [1] | [5]
inactive: all other assays above

COc1ccc2c(c1)CN(C)CC2c1ccc(Cl)c(Cl)c1 (centres undefined)
inactive: [2] | [4]
active: [9] 18.7 µM | [3] 20.9 µM | [5] 21.7 µM

C=C[C@@H]1CN2CCC1C[C@@H]2[C@@H](O)c1ccnc2ccccc12 (some centres undefined)
inactive: [2]
active: [9] 26.4 µM | [7] 30.4 µM | [8] 10.5 µM | [5] 30.6 µM | [6] 29.6 µM

CCOP(=O)(OCC)C(C)NC(=O)N(CCCl)N=O (centres undefined)
not listed: [1]
inactive: all other assays above

O=S(=O)(c1ccc(Cl)cc1)c1ccc(Cl)cc1
inactive: [2] | [3] | [4] | [6]

O=C(NCC1CCOCC1)c1cnc(Nc2ccc(Cl)cc2Cl)nc1C(F)(F)F
inactive: [2] | [4]
active: [7] 6.07 µM | [8] 9.35 µM

COc1nn(CSP(=S)(OC)OC)c(=O)s1
inactive: [2]

C#CC1(O)CCC2C3CCC4=CC(=O)CCC4(C)C3CCC21C (centres undefined)
active: [8] 23.5 µM
not listed: [1] | [9]
inactive: all other assays above

CN1CCN(c2ccc([N+](=O)[O-])c3no[n+]([O-])c23)CC1
inactive: [2] | [7]
active: [9] 26.4 µM

O=[N+]([O-])c1c2ccccc2cc2ccccc12
inactive: [2] | [3] | [10] | [4]

Nc1ccc(Cl)cc1N
active: [3] 24.3 µM
inactive: [2] | [8] | [10] | [4] | [6]

C[C@]12CC[C@H](O)CC1=CC[C@H]1[C@H]3CCC(=O)[C@@]3(C)CC[C@@H]12
inactive: [2] | [7] | [10] | [4] | [6]

CC(C)Oc1cccc(NC(=O)c2ccccc2C(F)(F)F)c1
active: [5] 25.2 µM
inactive: [2] | [8] | [6]

CCCCCCCCc1ccc(O)cc1
active: [9] 39 µM | [5] 25.4 µM
inactive: [2] | [8] | [4] | [6]

c1ccc(CCCN2CCN(CCOC(c3ccccc3)c3ccccc3)CC2)cc1
inactive: [2]
active: [8] 26.4 µM | [3] 29.6 µM | [6] 29.6 µM

O=C(O)CNC(=O)c1c(O)c2ccccc2n(Cc2ccccc2)c1=O
not listed: [1] | [5] | [10]
inactive: all other assays above

C[C@](O)(COc1ccc(C#N)cc1)C(=O)Nc1ccc(C#N)c(C(F)(F)F)c1
active: [8] 23.5 µM | [5] 27.3 µM
inactive: [2] | [4]
